# According to ChEMBL document CHEMBL1157539, “Thousands of chemical starting points for antimalarial lead identification” (Nature, 2010):
# Test system: HepG2
# Test: GSK_TCMDC: Percent inhibition of human HepG2 cell line. Test compounds present at 10uM.
# Assay type: functional
row,SMILES,Inhibition
1,CC1(C)NC(N)=NC(=N)N1OCOc1ccc(Cl)cc1.Cl,68%
2,Cc1ccc(C2CC(c3cccs3)=NN2C(=O)c2ccc(Br)o2)cc1 (stereo not given),11%
3,Cc1cccc2nc(-c3ccc(-c4cccc(NC(=O)Nc5ccc(F)c(F)c5F)c4)cc3)[nH]c12,40%
4,COC(=O)c1cccc(OCCNC2CCN(C[C@H](O)c3ccnc4ccc(OC)cc34)CC2)c1.O=C(O)C(=O)O,0%
5,CC(Cc1ccc(C(=O)Nc2ccc(CC(C)NCCc3cccc(Cl)c3)cc2)cc1)NCCc1ccc(C(F)(F)F)cc1 (stereo not given),98%
6,Cc1nc(N/C=C/c2ccc(O)cc2)cc(N2CCCC2)n1,0%
7,Cc1nc(-c2cccc3c(NC(=O)Nc4ccc5nccc(N6CCN(C)CC6)c5c4)cccc23)no1.Cl,0%
8,COc1cc(Cc2cnc(N)nc2N)cc(OCCCCCC(N)=O)c1OC,0%
9,CCc1nc2nc(C)cc(Nc3ccc(F)c(Cl)c3)n2n1,2%
10,COc1ccc2ncc(F)c([C@@H](O)CN3CCC(NCc4ccc5c(c4)NCCS5)CC3)c2n1.Cl,77%
11,COc1ccc(N2CCN(CCCCNC(=O)c3ccc(NC(=O)c4cccc(Cl)c4)cc3)CC2)c(OC)c1,18%
12,CC(C)N1CCN(C(CN2CCN(CCCOc3cccc(F)c3)CC2)c2ccc(F)cc2)CC1.Cl (stereo not given),38%
13,CC1(C)NC(N)=NC(=N)N1OCOc1cc(Cl)c(Cl)cc1Cl.Cl,66%
14,COc1ccc(-c2ccccc2CNC2Cc3ccccc3C2)cc1S(=O)(=O)NCCN1CCCC1.O=C(O)C(F)(F)F,18%
15,CNCC(C)(C)c1nc(-c2ccc(Cl)c(O)c2)c(-c2ccncc2)[nH]1.Cl,46%
16,CCOc1cc(/C=N/Nc2nc3ccccc3[nH]2)ccc1OCc1ccc([N+](=O)[O-])cc1,2%
17,Cc1ccc(C(NC(=O)c2ccccc2)c2ccc3cccnc3c2O)cc1 (stereo not given),53%
18,c1ccc(-c2nc(Nc3nc4ccccc4[nH]3)[nH]c2-c2ccccc2)cc1,14%
19,COc1ccc2nccc(N3C[C@H]4C[C@@H]3CN4CCNCc3ccc4c(n3)NC(=O)CS4)c2n1.Cl,21%
20,CC(Cc1ccc(C(=O)OCCOC(=O)c2ccc(CC(C)NCC(O)c3cccc(C(F)(F)F)c3)cc2)cc1)NCC(O)c1cccc(C(F)(F)F)c1 (stereo not given),10%

row,SMILES,Inhibition
1,CC(C)C(=O)NC(c1cccs1)c1cc(Cl)c2cccnc2c1O (stereo not given),23%
2,Cc1cc2ccccc2c(CON2C(=N)N=C(N)NC2(C)C)c1C.Cl,65%
3,COc1ccc(S(=O)(=O)N2CCOCC2)cc1NC(=O)c1cc2ccccc2o1,8%
4,Cc1ccc(O)cc1Nc1ccnc2cc(-c3ccccc3)ccc12.Cl,45%
5,CCN(CC)CC(O)Cc1c2ccc([N+](=O)[O-])cc2nc2cc(OC)c(OC)cc12 (stereo not given),41%
6,O=C(Nc1ccc(-c2nc3ccccc3[nH]2)cc1)c1ccc(N2CCOCC2)c([N+](=O)[O-])c1,47%
7,O=C(Nc1ccc(Cl)cc1)Nc1cccc(-c2ccc(-c3nc4ccccc4[nH]3)cc2)c1,19%
8,CC(C)[C@H](NC(=O)c1ccc(O)c(-c2cccc(C(F)(F)F)c2)c1)C(=O)NCCN1CCCCC1,3%
9,OC(c1ccc(Cl)cc1)(c1ccc(Cl)cc1)C(c1ccc(Cl)cc1)n1ccnc1 (stereo not given),15%
10,O=C(Nc1cccc(CN2CCCN(CCc3ccccc3)CC2)c1)c1cc2ccccc2s1.O=C(O)C(F)(F)F,37%
11,COc1ccc(Cl)cc1N1CCN(CCCNC(=O)c2ccc(-c3nc4cc5ccccc5cc4[nH]3)c(F)c2)CC1,12%
12,CN(C)c1nc2cc(-n3cnc4cc(-c5ccc(Cl)cc5)sc4c3=O)ccc2n1CCCN1CCCC1.O=C(O)C(F)(F)F,99%
13,CC(=O)Oc1cc(C)ccc1C1CCN(CCCCNC(=O)c2ccc(-c3ccc(C(F)(F)F)cc3)cc2)CC1,54%
14,Cc1cccc2nc(-c3ccc(-c4cccc(NC(=O)C(C)CN(C)C)c4)cc3)[nH]c12 (stereo not given),20%
15,CCN(CCCN1CCCCC1)c1cc(C)nc(Nc2ccc(C(C)C)cc2)n1.O=C(O)C(F)(F)F,34%
16,CCN(CC)CCN(Cc1ccc(-c2ccc(C(F)(F)F)cc2)cc1)C(=O)Cn1c(SCc2ccc(F)cc2)nc(=O)c2sccc21.O=C(O)C(O)C(O)C(=O)O,51%
17,CC(C)N1CCC(N(Cc2ccc(-c3ccc(C(F)(F)F)cc3)cc2)C(=O)Cn2c(SCc3cccc(F)c3F)cc(=O)c3c2CCC3)CC1.O=C(O)C(O)C(O)C(=O)O,44%
18,CC(C)(Oc1ccc(Cl)cc1)C(=O)NCCC1CCN(CCCCCNC(=O)/C=C/c2ccc(Cl)c(Cl)c2)CC1,73%
19,O=C(Nc1ccc(OC2CCN(Cc3ccc(F)cc3)CC2)c(Cl)c1)c1ccoc1.O=C(O)C(F)(F)F,0%
20,CNC(=O)C1Cc2c([nH]c3cc(Br)ccc23)C2(CCN(CCc3ccccc3)CC2)N1 (stereo not given),10%
